Source: the supplement of paper PMC11732987, “Enantioselective OTUD7B fragment discovery through chemoproteomics screening and high-throughput optimisation” (Communications Chemistry, 2025)

Key:
Assay in all cases: log2 ratio of Biotin-Ahx-Ub-VS probe labelling (fragment/DMSO); higher = less target engagement (more negative = stronger competition), active = hit call of the paper (q ≤ 0.05, log2 ratio ≤ -1)
Settings in all cases: compound concentration: 200 uM; treatment time: 3 h
USP9X = USP9X (UniProt Q93008)
Chain of USP9X (Q93008 whole entry, the tested form may be a part): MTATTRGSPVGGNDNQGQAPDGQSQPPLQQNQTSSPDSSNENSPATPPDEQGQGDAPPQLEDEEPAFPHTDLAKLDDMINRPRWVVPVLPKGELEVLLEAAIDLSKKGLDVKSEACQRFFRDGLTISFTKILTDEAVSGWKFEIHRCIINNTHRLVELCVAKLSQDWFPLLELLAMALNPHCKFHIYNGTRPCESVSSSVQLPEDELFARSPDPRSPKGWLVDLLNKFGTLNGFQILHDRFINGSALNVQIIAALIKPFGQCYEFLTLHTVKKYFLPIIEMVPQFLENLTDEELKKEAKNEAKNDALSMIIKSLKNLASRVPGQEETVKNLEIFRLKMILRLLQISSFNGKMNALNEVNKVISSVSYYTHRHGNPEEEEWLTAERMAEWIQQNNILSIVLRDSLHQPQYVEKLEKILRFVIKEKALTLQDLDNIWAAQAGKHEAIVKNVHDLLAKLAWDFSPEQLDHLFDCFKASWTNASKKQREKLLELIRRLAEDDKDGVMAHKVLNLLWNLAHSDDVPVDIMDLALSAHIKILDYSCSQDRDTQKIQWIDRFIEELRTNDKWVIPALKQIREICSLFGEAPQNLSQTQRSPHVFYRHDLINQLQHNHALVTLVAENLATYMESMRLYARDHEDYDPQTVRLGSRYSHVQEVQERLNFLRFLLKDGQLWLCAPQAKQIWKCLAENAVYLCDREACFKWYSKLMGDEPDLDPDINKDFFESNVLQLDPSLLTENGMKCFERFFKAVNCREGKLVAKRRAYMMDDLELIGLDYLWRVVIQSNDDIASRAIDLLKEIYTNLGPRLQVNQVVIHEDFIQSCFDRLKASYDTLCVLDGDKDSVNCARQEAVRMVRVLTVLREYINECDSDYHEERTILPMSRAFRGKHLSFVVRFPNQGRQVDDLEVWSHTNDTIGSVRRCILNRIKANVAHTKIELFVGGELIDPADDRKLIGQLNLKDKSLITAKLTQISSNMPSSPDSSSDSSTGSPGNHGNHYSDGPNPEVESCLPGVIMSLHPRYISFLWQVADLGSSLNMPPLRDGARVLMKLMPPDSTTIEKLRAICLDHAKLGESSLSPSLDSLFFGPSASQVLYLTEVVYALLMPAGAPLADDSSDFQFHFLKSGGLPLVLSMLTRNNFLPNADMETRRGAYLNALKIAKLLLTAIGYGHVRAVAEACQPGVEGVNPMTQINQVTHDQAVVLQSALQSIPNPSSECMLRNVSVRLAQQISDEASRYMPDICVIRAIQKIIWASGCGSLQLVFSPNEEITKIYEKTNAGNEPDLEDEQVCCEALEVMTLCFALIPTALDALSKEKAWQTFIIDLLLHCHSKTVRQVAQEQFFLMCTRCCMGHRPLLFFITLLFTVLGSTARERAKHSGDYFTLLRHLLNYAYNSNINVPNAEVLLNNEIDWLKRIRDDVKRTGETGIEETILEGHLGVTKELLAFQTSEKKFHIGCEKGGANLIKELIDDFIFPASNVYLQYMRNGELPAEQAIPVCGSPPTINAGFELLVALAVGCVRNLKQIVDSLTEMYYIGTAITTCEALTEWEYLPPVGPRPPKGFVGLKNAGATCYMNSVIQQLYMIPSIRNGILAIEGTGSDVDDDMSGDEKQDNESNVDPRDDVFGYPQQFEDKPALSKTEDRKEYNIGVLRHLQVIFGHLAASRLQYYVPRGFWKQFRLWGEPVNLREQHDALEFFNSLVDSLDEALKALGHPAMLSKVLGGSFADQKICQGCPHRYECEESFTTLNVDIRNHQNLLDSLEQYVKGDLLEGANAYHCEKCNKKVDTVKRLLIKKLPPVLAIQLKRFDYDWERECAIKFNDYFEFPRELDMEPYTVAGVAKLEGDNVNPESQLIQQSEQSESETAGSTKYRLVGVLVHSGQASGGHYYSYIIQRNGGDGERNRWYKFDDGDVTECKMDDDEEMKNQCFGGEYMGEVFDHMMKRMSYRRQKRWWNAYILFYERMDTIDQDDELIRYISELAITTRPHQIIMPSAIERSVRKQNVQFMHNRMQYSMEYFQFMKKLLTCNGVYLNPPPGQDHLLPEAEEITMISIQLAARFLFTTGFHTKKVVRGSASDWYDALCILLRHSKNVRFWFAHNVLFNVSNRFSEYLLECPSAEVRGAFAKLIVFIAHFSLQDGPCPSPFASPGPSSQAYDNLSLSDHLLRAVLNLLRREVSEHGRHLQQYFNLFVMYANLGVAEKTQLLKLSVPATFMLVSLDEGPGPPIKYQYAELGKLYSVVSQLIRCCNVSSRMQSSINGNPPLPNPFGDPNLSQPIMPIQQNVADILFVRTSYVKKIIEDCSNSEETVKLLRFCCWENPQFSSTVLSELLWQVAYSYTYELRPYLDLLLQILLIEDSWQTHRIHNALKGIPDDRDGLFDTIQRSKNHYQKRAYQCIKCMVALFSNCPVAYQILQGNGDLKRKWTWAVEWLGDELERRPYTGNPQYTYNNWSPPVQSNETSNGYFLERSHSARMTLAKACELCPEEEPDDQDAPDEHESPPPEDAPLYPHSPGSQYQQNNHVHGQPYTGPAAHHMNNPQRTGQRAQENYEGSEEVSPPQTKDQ
Summary of the method: (§1)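 Using Biotin-Ahx-Ub-VS at 0.5 µM final for 1 h, DUBs were labelled in HEK293T lysate (495 µg per sample) that had first been treated in triplicate with fragment at 200 µM or vehicle for 3 h. NeutrAvidin enrichment, LysC and trypsin digestion and diaPASEF LC-MS/MS followed. Spectronaut label-free quantities were global-median-normalised. Values are average log2 fragment/vehicle ratios by unpaired t-test, using proteins with ≥2 unique peptides.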

UniProt O00487 = target: UniProt O00487
Chain of UniProt O00487 (O00487 whole entry): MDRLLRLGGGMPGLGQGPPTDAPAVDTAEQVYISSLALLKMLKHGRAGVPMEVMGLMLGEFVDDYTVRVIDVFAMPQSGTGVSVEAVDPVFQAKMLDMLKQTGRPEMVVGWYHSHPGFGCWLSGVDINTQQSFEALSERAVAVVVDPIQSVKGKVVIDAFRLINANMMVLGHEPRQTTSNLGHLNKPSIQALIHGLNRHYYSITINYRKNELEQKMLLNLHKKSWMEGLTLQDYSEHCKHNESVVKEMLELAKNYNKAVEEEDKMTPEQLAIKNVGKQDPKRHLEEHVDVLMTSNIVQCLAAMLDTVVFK
Summary of the method: as §1

UniProt O00507 = target: UniProt O00507
Summary of the method: as §1

UniProt P51784 = target: UniProt P51784
Chain of UniProt P51784 (P51784 whole entry): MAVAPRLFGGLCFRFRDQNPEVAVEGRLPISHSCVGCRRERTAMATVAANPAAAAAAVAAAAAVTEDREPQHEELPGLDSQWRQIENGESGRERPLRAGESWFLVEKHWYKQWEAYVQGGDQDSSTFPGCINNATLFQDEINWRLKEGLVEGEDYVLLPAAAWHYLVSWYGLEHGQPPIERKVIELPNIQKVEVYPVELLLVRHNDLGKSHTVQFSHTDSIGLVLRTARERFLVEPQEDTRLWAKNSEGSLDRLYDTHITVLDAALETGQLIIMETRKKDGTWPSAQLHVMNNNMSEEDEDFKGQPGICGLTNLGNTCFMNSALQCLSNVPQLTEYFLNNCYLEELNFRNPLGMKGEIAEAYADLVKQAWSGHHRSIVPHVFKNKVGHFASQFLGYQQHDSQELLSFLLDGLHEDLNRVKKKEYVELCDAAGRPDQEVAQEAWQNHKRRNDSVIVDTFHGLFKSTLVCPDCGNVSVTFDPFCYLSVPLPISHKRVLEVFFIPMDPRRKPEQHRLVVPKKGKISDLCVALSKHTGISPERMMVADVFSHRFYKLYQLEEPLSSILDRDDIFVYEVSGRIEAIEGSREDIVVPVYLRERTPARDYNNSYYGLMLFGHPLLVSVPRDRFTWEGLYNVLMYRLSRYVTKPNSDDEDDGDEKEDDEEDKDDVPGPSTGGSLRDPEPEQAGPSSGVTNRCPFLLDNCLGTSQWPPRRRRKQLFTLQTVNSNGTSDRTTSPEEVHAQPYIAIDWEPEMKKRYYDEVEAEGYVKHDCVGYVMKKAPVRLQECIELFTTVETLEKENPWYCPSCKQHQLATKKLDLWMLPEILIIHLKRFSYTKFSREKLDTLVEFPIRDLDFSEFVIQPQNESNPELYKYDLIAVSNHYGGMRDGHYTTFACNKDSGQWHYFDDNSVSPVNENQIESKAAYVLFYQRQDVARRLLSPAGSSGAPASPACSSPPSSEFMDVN
Summary of the method: as §1

UniProt Q5T2D3 = target: T1, UniProt Q5T2D3
T1 sequence (whole entry): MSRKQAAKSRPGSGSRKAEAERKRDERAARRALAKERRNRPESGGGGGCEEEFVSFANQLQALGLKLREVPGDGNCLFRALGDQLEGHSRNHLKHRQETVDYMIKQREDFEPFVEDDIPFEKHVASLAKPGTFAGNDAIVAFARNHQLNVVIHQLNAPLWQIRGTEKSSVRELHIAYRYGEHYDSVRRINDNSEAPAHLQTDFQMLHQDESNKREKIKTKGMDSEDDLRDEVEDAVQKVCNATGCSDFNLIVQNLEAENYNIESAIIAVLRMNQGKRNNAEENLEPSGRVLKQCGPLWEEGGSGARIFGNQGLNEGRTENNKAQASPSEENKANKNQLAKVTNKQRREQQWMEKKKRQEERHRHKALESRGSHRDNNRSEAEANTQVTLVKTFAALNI
Summary of the method: as §1

UniProt Q8TE49 = target: T2, UniProt Q8TE49
T2 sequence (whole entry): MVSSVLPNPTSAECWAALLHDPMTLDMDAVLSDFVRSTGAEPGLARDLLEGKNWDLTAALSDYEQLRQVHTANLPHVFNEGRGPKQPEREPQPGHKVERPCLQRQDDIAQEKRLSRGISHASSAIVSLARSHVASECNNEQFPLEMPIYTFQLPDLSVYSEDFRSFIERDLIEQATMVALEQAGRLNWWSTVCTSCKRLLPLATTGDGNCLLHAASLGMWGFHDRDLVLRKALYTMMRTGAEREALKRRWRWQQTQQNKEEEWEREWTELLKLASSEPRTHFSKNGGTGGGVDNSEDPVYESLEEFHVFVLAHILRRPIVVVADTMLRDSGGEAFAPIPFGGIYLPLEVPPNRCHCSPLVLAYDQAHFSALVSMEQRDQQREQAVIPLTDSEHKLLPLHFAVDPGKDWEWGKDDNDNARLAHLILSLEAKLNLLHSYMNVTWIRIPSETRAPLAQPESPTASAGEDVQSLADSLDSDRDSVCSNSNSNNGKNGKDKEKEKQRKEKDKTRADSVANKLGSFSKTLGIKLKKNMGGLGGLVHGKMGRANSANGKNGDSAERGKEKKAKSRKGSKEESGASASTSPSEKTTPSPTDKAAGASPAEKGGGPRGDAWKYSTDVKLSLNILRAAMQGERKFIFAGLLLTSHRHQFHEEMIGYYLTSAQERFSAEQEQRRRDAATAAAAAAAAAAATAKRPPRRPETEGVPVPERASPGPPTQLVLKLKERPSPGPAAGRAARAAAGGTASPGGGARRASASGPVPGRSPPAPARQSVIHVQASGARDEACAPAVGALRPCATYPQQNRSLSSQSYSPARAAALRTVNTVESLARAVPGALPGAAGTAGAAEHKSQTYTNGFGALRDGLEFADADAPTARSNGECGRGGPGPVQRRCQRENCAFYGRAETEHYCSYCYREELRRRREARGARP
Summary of the method: as §1

UniProt Q9P2H5 = target: T3, UniProt Q9P2H5
T3 sequence (whole entry): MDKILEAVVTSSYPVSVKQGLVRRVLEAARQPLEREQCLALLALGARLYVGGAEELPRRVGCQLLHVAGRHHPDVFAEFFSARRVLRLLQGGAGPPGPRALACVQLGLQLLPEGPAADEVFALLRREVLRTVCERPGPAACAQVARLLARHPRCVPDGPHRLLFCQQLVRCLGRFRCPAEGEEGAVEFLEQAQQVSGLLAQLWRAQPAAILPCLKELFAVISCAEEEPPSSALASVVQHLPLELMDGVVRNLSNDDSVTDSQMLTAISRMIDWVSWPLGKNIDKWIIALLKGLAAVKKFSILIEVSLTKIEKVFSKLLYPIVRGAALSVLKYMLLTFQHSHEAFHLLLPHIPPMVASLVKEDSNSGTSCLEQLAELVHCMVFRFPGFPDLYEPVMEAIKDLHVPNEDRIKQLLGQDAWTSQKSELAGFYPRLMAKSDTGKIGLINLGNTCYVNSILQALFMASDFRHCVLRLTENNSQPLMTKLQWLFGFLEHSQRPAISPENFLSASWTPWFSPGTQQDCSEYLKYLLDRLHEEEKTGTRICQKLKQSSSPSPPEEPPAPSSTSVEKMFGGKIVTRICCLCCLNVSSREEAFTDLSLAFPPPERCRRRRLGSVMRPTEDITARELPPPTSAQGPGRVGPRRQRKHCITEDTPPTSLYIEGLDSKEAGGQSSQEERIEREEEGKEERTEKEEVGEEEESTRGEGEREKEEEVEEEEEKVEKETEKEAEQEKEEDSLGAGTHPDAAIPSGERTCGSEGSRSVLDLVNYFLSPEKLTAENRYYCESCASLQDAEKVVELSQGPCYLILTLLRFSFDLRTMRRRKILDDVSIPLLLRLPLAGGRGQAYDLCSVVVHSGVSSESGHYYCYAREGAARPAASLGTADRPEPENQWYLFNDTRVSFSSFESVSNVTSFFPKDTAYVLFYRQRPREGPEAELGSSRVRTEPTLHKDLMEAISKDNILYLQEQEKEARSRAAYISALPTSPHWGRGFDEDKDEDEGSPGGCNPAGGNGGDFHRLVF
Summary of the method: as §1

UniProt Q9UGI0 = target: T4, UniProt Q9UGI0
T4 sequence (whole entry): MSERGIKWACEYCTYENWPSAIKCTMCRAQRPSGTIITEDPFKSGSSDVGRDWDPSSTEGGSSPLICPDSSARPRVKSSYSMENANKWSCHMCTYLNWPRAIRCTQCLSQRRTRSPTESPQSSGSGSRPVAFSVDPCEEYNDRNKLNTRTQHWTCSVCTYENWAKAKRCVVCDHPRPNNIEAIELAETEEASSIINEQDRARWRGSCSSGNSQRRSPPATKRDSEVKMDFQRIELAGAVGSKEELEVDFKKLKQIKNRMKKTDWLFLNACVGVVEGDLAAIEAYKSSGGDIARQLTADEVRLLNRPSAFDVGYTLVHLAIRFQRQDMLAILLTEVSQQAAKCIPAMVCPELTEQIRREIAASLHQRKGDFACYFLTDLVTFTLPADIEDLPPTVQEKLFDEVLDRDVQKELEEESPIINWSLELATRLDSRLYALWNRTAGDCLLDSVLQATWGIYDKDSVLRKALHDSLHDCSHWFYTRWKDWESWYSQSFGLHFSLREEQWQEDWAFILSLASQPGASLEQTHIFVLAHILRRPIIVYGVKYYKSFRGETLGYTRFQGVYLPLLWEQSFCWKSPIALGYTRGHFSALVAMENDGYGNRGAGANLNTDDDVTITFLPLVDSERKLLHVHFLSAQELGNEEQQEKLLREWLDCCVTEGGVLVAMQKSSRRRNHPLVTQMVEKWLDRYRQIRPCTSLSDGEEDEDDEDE
Summary of the method: as §1

YOD1 = target: T5, YOD1 (UniProt Q5VVQ6)
T5 sequence (whole entry): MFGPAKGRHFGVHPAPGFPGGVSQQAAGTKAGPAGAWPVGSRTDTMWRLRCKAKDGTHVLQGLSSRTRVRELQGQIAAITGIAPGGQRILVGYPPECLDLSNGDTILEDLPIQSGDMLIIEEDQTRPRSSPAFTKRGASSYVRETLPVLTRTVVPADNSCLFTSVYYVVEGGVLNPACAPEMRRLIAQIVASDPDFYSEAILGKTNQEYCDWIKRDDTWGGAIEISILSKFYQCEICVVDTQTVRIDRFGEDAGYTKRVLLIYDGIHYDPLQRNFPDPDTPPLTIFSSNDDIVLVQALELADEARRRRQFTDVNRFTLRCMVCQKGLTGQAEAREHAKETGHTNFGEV
Summary of the method: as §1

Measured: log2 ratio of Biotin-Ahx-Ub-VS probe labelling

Cl.O=C(CCl)N1CCn2cncc2C1
inactive: USP9X -0.0687 | UniProt O00487 -0.0669 | UniProt O00507 -0.138 | UniProt P51784 -0.251 | UniProt Q5T2D3 -0.246 | UniProt Q8TE49 -0.433 | UniProt Q9P2H5 -0.128 | UniProt Q9UGI0 -0.182 | YOD1 -0.133
